Records with an inconclusive call do not appear. Activity calls are given as the source filed them. Unless noted, calls come from the whole dose curve; as a rule, active = well fitted curve in the direction sought with a large enough effect; inconclusive = small, poorly fitted or top-dose-only effect, or another doubt; inactive = no such curve, though single readings can be large; an effect the other way counts as inactive or inconclusive.
Legend:
[1] = target: Cytochrome P450 3A4 (Homo sapiens) (UniProt P08684); assay: qHTS Assay for Inhibitors and Substrates of Cytochrome P450 3A4 (AID 884); conditions: recombinant CYP3A4, Luciferin-PPXE luminescence; series mostly up to 57.1 µM; note: nearly all actives have a fitted effect of over 50% in size; note: potency is the fitted concentration of half-maximal effect
Sequence of Cytochrome P450 3A4 (Homo sapiens) (P08684 whole entry, looked up): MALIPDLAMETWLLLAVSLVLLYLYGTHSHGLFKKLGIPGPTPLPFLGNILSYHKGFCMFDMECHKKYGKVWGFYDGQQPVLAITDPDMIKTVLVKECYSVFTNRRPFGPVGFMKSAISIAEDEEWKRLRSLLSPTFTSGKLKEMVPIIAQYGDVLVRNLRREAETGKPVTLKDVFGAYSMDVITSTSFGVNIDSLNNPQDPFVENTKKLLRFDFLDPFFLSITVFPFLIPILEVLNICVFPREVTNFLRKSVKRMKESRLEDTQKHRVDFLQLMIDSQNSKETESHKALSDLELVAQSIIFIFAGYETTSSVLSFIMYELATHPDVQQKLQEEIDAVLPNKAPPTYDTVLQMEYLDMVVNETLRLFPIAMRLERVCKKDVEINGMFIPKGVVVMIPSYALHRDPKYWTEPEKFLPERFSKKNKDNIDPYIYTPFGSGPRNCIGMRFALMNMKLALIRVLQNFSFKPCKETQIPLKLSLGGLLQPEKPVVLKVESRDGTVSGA
How it was run: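 Luminescent readout of luciferin produced by CYP3A4 (20 nM) dealkylation of Luciferin-PPXE, 25 uM (its KM). NADPH-driven reaction ran 60 min at RT after 10 min compound preincubation; data scaled to 57 uM ketoconazole as 100% inhibition.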

[2] = target: DNA dC->dU-editing enzyme APOBEC-3G (Homo sapiens) (UniProt Q9HC16); assay: qHTS for inhibitors of Vif-A3G interactions: Validation (AID 588379); conditions: Vif-A3G protein interaction assay; series mostly up to 46.1 µM; note: 0% is about no effect
Sequence of DNA dC->dU-editing enzyme APOBEC-3G (Homo sapiens) (Q9HC16 whole entry, looked up): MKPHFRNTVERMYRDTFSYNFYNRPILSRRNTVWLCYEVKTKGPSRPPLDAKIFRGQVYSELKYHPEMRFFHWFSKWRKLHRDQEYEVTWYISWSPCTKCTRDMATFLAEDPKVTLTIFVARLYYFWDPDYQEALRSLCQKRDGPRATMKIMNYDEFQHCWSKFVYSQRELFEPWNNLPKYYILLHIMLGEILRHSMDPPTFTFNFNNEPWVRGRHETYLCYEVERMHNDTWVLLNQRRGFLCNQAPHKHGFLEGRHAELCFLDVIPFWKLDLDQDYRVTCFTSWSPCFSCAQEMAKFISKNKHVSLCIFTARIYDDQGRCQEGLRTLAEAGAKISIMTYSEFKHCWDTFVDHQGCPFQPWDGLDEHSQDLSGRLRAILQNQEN
How it was run: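 Yellow fluorescence (Ex 488, Em 500-530) of Vif-coexpressing HeLa A3G-eYFP cells, scanned by Acumen cytometer, reports blocked A3G degradation. Cells plated at 700/well overnight at 37 deg C before compound addition, then a further overnight compound incubation at 37 deg C.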

[3] = target: Cytochrome P450 3A4 (Homo sapiens) (UniProt P08684); assay: qHTS Assay for Activators of Cytochrome P450 3A4 (AID 885); conditions: recombinant CYP3A4, Luciferin-PPXE luminescence, 60 min; series mostly up to 57.1 µM; note: nearly all actives have a fitted effect of over 65% in size
How it was run: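 Human CYP3A4 dealkylates Luciferin-PPXE to luciferin, which luciferase detection converts to light. Substrate was at its KM (25uM), buffer 200mM KPO4, reaction 60 min at RT.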

[4] = target: Androgen receptor (Homo sapiens) (UniProt P10275); assay: qHTS assay for small molecule agonists of androgen receptor signaling (AID 588515; active = well fitted curve in the direction sought with a large enough effect in the signal ratio, with a control signal flat; the % refers to the signal ratio; note: % is set by controls: 0 for no effect and ±100 for the full control effect); conditions: AR-UAS-bla HEK293, beta-lactamase ratio, agonist 16 h; activation: hits give high values
Sequence of Androgen receptor (Homo sapiens) (P10275 whole entry, looked up): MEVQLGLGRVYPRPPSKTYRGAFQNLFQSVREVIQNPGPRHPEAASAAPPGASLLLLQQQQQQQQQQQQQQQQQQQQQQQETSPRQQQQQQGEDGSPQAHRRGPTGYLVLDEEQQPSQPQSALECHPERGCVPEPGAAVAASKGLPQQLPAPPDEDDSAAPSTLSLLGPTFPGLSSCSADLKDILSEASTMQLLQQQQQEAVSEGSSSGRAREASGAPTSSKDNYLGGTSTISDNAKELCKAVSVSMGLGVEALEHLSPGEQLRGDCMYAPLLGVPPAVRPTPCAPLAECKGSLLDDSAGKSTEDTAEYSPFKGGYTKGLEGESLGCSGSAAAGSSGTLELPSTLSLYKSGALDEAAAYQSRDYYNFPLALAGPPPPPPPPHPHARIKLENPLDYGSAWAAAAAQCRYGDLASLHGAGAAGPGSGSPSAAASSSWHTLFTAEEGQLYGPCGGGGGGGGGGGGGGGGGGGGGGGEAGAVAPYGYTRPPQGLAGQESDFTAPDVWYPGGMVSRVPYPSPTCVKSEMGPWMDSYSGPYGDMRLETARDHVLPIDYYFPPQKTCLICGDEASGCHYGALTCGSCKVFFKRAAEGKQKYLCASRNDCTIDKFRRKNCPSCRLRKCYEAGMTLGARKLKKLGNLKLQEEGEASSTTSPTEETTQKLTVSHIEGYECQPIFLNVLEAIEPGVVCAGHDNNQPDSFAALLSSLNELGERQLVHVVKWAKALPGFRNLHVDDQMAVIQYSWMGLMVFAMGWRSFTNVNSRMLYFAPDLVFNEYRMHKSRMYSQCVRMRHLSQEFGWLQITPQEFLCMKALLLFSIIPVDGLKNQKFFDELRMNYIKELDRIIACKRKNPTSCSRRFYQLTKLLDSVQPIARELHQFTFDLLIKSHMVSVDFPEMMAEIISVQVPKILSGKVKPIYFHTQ
How it was run: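 Stimulation of an AR-responsive β-lactamase reporter in GripTite HEK293 cells was measured after 16 h compound exposure at 37 °C, via CCF4 fluorescence after 2 h RT. EC50 from Hill fits, normalized to R1881 at 30 nM.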

[5] = target: Androgen receptor (Homo sapiens) (UniProt P10275); assay: qHTS assay for small molecule antagonists of androgen receptor signaling (AID 588516; active = well fitted curve in the direction sought with a large enough effect in the signal ratio, with a control signal flat, not every such curve was filed as active; the % refers to the signal ratio; note: % is set by controls: 0 for no effect and ±100 for the full control effect); conditions: AR-UAS-bla HEK293, beta-lactamase ratio, antagonist mode, 16 h; series mostly up to 76.8 µM
How it was run: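 AR-UAS-bla GripTite HEK 293 cells (2000/well) treated with compound titrations plus 10 nM R1881 for 16 h at 37C. Beta-lactamase read by CCF4 FRET (460/530 nm); IC50 from Hill fits, normalized to R1881 and DMSO control wells.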

[6] = target: Bile acid receptor (Homo sapiens) (UniProt Q96RI1); assay: qHTS assay for small molecule antagonists of farnesoid X receptor signaling (AID 588526; calls by dose curve; note: % is set by controls: 0 for no effect and ±100 for the full control effect); conditions: HEK293T FXR-UAS-bla, beta-lactamase ratio, antagonist mode; series mostly up to 76.7 µM
Sequence of Bile acid receptor (Homo sapiens) (Q96RI1 whole entry, looked up): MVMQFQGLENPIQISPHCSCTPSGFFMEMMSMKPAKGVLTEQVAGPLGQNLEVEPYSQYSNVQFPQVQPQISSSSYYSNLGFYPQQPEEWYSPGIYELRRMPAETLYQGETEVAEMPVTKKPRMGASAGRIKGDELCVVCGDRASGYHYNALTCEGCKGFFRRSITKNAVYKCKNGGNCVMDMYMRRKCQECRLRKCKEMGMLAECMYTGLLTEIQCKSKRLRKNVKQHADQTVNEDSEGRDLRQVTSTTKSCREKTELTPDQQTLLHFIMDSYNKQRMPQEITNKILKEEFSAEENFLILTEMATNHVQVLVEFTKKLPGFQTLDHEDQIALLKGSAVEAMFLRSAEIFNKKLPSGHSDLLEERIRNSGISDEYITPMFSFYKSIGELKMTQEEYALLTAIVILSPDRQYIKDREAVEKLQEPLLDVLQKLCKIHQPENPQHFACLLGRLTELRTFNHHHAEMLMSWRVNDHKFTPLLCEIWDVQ
How it was run: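 Concentration-response titrations were fitted to the Hill equation for half-maximal inhibition and maximal response, with data normalised to 50 uM chenodeoxycholic acid and DMSO control wells. Cells: FXR-UAS-bla HEK293T, dialyzed FBS.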

[7] = target: Glucocorticoid receptor (Homo sapiens) (UniProt P04150); assay: qHTS assay for small molecule agonists of glucocorticoid receptor signaling (AID 588532; active = well fitted curve in the direction sought with a large enough effect in the signal ratio, with a control signal flat; the % refers to the signal ratio;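 note: 100% = dexamethasone at 0.1 µM and 0% = DMSO only wells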); conditions: HeLa MMTV-bla, beta-lactamase ratio, agonist, 18 h; hits give high values; percent of dexamethasone control, DMSO zero
Sequence of Glucocorticoid receptor (Homo sapiens) (P04150 whole entry, looked up): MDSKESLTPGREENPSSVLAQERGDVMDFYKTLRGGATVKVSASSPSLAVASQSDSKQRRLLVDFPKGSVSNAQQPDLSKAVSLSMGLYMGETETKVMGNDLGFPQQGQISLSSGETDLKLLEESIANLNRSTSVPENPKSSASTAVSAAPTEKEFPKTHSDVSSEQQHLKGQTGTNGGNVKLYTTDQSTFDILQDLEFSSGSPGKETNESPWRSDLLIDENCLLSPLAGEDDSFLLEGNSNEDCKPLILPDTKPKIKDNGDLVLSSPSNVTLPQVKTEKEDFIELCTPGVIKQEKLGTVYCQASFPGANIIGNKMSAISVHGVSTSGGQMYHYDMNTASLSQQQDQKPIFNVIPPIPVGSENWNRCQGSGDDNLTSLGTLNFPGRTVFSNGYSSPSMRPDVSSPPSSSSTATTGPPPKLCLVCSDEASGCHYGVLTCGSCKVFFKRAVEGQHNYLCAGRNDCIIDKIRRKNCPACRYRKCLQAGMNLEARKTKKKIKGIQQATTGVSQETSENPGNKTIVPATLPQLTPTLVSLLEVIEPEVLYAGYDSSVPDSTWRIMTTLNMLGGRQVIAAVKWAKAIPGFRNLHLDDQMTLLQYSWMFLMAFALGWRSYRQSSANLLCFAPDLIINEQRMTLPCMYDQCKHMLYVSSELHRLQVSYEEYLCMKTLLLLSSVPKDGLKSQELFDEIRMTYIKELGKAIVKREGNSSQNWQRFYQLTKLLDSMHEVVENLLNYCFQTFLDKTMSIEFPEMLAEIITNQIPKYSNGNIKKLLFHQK
How it was run: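 Titration series, up to 92 uM, applied to GRE-bla HeLa cells for 18 h at 37 C. Detection by CCF4 FRET substrate after 2 h at RT.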

[8] = target: Glucocorticoid receptor (Homo sapiens) (UniProt P04150); assay: qHTS assay for small molecule antagonists of glucocorticoid receptor signaling (AID 588533; active = well fitted inhibition curve with a large enough effect in the signal ratio, with a control signal flat, not every such curve was filed as active; the % refers to the signal ratio;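 note: cells stimulated with 2 nM dexamethasone as agonist; % is set by controls: 0 for no effect and ±100 for the full control effect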); conditions: HeLa MMTV-bla, GRE beta-lactamase ratio, antagonist mode, 18 h; series mostly up to 76.8 µM
How it was run: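 Antagonist-mode qHTS: compound titrations added to GRE-bla HeLa cells, then dexamethasone 2 nM final; 18 h, 37 C. CCF4 FRET fluorescence normalized to dexamethasone and DMSO; IC50 from Hill fit.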

[9] = target: Peroxisome proliferator-activated receptor delta (Homo sapiens) (UniProt Q03181); assay: qHTS assay for small molecule antagonists of peroxisome proliferator-activated receptor delta signaling (AID 588535; active = well fitted inhibition curve with a large enough effect in the signal ratio, with a control signal flat, not every such curve was filed as active; the % refers to the signal ratio); conditions: HEK293T PPARd-UAS-bla, beta-lactamase FRET ratio, 18 h; series mostly up to 76.7 µM
Sequence of Peroxisome proliferator-activated receptor delta (Homo sapiens) (Q03181 whole entry, looked up): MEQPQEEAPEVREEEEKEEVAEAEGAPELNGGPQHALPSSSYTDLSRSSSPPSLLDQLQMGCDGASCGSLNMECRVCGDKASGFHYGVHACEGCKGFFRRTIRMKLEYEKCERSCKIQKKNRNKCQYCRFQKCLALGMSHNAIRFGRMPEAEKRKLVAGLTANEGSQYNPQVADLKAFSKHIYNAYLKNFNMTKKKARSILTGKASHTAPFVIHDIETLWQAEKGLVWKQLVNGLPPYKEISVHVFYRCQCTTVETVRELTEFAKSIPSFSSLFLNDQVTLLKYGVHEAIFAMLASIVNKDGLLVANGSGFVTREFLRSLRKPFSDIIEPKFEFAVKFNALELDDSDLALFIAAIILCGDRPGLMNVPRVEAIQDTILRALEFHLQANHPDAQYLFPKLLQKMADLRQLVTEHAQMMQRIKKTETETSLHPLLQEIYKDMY
How it was run: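 Inhibition of PPAR-delta response element-driven beta-lactamase expression is measured in HEK293T cells exposed to a compound titration series for 18 hrs at 37 C. Half-maximal inhibition comes from Hill equation fitting.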

[10] = target: Peroxisome proliferator-activated receptor gamma (Homo sapiens) (UniProt P37231); assay: qHTS assay for small molecule agonists of peroxisome proliferator-activated receptor gamma signaling (AID 588536; active = well fitted curve in the direction sought with a large enough effect in the signal ratio, with a control signal flat, not every such curve was filed as active; the % refers to the signal ratio;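 note: 0% = DMSO basal wells and 100% = rosiglitazone at 2 µM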); conditions: HEK293 PPARg-UAS-bla, beta-lactamase ratio, 16 h, percent of rosiglitazone response, DMSO as zero; series mostly up to 76.7 µM
Sequence of Peroxisome proliferator-activated receptor gamma (Homo sapiens) (P37231 whole entry, looked up): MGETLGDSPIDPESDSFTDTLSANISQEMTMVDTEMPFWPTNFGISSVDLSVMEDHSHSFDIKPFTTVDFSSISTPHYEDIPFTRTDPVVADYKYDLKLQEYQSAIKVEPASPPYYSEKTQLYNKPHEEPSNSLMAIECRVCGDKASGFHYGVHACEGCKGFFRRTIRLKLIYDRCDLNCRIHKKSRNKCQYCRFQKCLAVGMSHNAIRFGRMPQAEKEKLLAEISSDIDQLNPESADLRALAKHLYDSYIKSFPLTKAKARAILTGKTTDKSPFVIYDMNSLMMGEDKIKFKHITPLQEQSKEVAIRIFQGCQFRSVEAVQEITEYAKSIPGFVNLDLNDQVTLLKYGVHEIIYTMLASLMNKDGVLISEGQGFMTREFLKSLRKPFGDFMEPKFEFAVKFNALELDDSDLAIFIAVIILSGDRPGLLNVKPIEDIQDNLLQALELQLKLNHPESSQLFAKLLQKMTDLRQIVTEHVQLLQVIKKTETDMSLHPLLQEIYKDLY
How it was run: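 Cells were plated and held 6–6.5 h at 37 C, then compounds were added as a titration series. After a further 16 h, CCF4 dye was loaded for 2 h at room temperature and emission at 460/530 nm recorded.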

[11] = qHTS assay for small molecule agonists of the antioxidant response element (ARE) signaling pathway (AID 651741; active = well fitted activation curve with a large enough effect in the signal ratio; the % refers to the signal ratio; note: % of control where 0% means no effect); conditions: HepG2 ARE-bla reporter, beta-lactamase FRET ratio, 16 h; series mostly up to 96 µM
How it was run: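 Reporter: beta-lactamase under ARE, stably in HepG2. Exposure: 16 h, 37 C, compounds delivered in DMSO by pin tool after 5 h cell preincubation. Readout: FRET substrate fluorescence after 2 h at RT.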

[12] = qHTS assay for small molecule activators of the nuclear factor-kappa B (NF-kB) signaling pathway (AID 651749; active = well fitted activation curve with a large enough effect in the signal ratio; the % refers to the signal ratio; note: % of control where 0% means no effect); conditions: NF-kB-bla ME-180 cells, beta-lactamase FRET ratio, 16 h; activation: hits give high values
How it was run: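 Human ME-180 cervical cells with an NF-kB-bla construct; compounds added via 23 nL pin transfer, DMSO as vehicle; incubation 16 hr. Reporter activity measured by FRET disruption.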

[13] = target: Peroxisome proliferator-activated receptor gamma (Homo sapiens) (UniProt P37231); assay: qHTS assay for small molecule antagonists of peroxisome proliferator-activated receptor gamma signaling (AID 588537; active = well fitted inhibition curve with a large enough effect in the signal ratio, with a control signal flat, not every such curve was filed as active; the % refers to the signal ratio;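 note: reporter cells co-stimulated with 50 nM rosiglitazone agonist during compound treatment; % of control where 0% means no effect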); conditions: HEK293 PPARg-UAS-bla, beta-lactamase ratio, antagonist mode; series mostly up to 76.8 µM
How it was run: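 Compounds are tested as concentration series for inhibition of rosiglitazone-driven (50 nM) reporter expression in GeneBLAzer PPAR-gamma-UAS-bla HEK293 cells. After 16 h at 37 C, CCF4 substrate is added for 2 h at room temperature and blue/green fluorescence is measured.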

[14] = target: Luciferin 4-monooxygenase (Photinus pyralis) (UniProt P08659); assay: Biochemical firefly luciferase enzyme assay for NPC (AID 624030);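 note: purified P. pyralis luciferase at 10 nM with luciferin and ATP substrate; 0% = DMSO and -100% = full luciferase inhibition by PTC124 control; nearly all actives have a fitted effect of over 70% in size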; conditions: purified P. pyralis luciferase, luminescence, 5 min; series mostly up to 58.6 µM
Sequence of Luciferin 4-monooxygenase (Photinus pyralis) (P08659 whole entry, looked up): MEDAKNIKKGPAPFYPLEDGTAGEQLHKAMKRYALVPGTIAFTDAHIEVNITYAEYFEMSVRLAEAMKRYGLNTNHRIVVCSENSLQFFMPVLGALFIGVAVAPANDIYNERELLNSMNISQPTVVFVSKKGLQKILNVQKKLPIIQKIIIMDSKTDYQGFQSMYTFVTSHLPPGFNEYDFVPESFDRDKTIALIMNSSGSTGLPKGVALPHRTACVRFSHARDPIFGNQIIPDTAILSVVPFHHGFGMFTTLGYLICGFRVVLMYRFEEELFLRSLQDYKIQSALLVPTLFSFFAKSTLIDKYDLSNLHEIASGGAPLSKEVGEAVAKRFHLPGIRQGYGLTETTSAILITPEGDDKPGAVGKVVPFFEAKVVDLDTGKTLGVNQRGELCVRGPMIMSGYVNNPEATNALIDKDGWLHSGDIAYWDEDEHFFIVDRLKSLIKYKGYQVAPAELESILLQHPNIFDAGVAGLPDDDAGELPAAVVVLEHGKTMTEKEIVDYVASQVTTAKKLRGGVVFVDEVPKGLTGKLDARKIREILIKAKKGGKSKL
How it was run: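 Counter-screen for direct inhibition of the luciferase enzyme by approved-drug library compounds, run at 10 nM enzyme in 50 mM Tris acetate (final). Luminescence was read within 5 min of enzyme-buffer addition and normalized to PTC124 versus DMSO (0%).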

COC(=O)CC[C@@H](C)[C@H]1CC[C@H]2[C@@H]3CC[C@@H]4C[C@H](O)CC[C@]4(C)[C@H]3C[C@H](O)[C@]12C
inactive: Potency [1] | Potency [2]

CC1(C)CC[C@]2(C(=O)O)CC[C@]3(C)C(=CCC4[C@@]5(C)CC[C@H](O)C(C)(C)[C@@H]5CC[C@]43C)C2C1 (some centres not stated)
inactive: Potency [1] | Potency [2]

O=C(Cc1ccc(Cl)cc1)c1c(O)cc(O)cc1O
inactive: Potency [3] | Potency [2]
active: Potency [1] 5.01 µM

C=C(CO)C1Cc2c(ccc3c(=O)c4c(oc23)COc2cc(OC)c(OC)cc2-4)O1 (configuration not stated)
inactive: Potency [1] | Potency [2]

O=C(/C=C/c1ccc2c(c1)OCO2)c1cccs1
inactive: Potency [3] | Potency [2]
active: Potency [1] 0.501 µM

CS/C(=N\O)C(=O)N(C)C
inactive: activation [4] 11.7% | outcome [5] | Potency [6] | activation [7] 1.45% | Potency [8] | Potency [9] | outcome [10] | Potency [11] | activation [12] -2.88%

COc1ccc(/C=C/C(=O)c2ccc(C)s2)cc1
inactive: Potency [1] | Potency [2]

OC1CCC2Cc3ccccc3N=C12 (configuration not stated)
inactive: Potency [1] | Potency [2]

CC(C)=CCC/C(C)=C\COc1c2ccoc2cc2oc(=O)ccc12
inactive: Potency [3] | Potency [2]
active: Potency [1] 0.794 µM

CCCCCCCCCc1ccccc1
inactive: activation [4] 1.05% | outcome [5] | Potency [6] | activation [7] -4.94% | Potency [8] | Potency [9] | Potency [13] | activation [12] -0.21%

CNC(=O)Oc1ccc2c(c1)C1(C)CCN(C)C1N2C (configuration not stated)
inactive: Potency [1] | Potency [2]

COc1ccc(-c2coc3ccc(OC4OC(COC(C)=O)C(OC(C)=O)C(OC(C)=O)C4OC(C)=O)c(OC(C)=O)c3c2=O)cc1 (configuration not stated)
inactive: Potency [3] | Potency [2]

CCc1cccc(C)c1N(C(=O)CS(=O)(=O)O)[C@@H](C)COC
inactive: activation [4] -2.5% | outcome [5] | Potency [6] | activation [7] -18.8% | Potency [8] | Potency [9] | outcome [10] | Potency [11] | activation [12] -2.32%

O=c1cc(-c2ccccc2)oc2cc(O[C@@H]3O[C@H](CO)[C@@H](O)[C@H](O)[C@H]3O)c(O)c(O)c12
inactive: Potency [1] | Potency [2]

Cn1c(=O)[nH]c(=O)n(C2CCC(O)CC2)c1=O (configuration not stated)
inactive: activation [4] 1.63% | outcome [5] | Potency [6] | activation [7] -2.18% | Potency [8] | Potency [9] | Potency [13] | activation [12] -0.274%

O=c1c(O)c(-c2ccc(O)c(O)c2)oc2c(OC[C@@H]3O[C@@H](O)[C@@H](O)[C@H](O)[C@H]3O)c(O)cc(O)c12
inactive: Potency [1] | Potency [2]

CC(=O)N(CCN(C(C)=O)C(C)=O)C(C)=O
inactive: activation [4] 11.2% | outcome [5] | Potency [6] | activation [7] -10.7% | Potency [8] | Potency [9] | outcome [10] | Potency [11] | activation [12] -1.08%

C[C@H]1[C@H](C)CC[C@]2(C(=O)O)CC[C@]3(C)C(=CCC4[C@@]5(C)C[C@@H](O)[C@H](O)[C@@](C)(CO)[C@@H]5CC[C@]43C)[C@H]12 (some centres not stated)
inactive: Potency [3] | Potency [2]

COC(=O)c1c(Cl)nn(C)c1S(=O)(=O)NC(=O)Nc1nc(OC)cc(OC)n1
inactive: activation [4] 5.65% | outcome [5] | Potency [6] | activation [7] -2.96% | Potency [8] | Potency [9] | outcome [10] | Potency [13] | activation [12] -2.65%

CC(Cl)(Cl)C(=O)OCCOc1cc(Cl)c(Cl)cc1Cl
inactive: activation [4] 2.7% | outcome [5] | Potency [6] | activation [7] -10.3% | Potency [8] | Potency [9] | outcome [10] | Potency [13] | activation [12] -1.51%

Cc1cccc(-c2cc(=O)c3cc(C)ccc3o2)c1
active: Potency [1] 3.98 µM
inactive: Potency [3] | Potency [2]

O=C(O)[C@H]1[C@H]2C[C@H]3c4[nH]c5ccccc5c4CCN3C[C@@H]2CC[C@@H]1O
inactive: Potency [3] | Potency [2]

COc1ccc(-c2coc3ccc(OC4OC(COC(C)=O)C(OC(C)=O)C(OC(C)=O)C4OC(C)=O)cc3c2=O)cc1 (configuration not stated)
inactive: Potency [3] | Potency [2]

CC12CCC3c4ccc(O)cc4CCC3C1CCC2=O (configuration not stated)
inactive: Potency [2] | Potency [14]

O=c1cc(-c2cccc(O)c2)oc2cccc(O)c12
inactive: Potency [3] | Potency [2]
active: Potency [1] 7.94 µM

C=C1C(=O)O[C@@H]2C3OC3(C)CC/C=C(\C)CC[C@@H]12 (some centres not stated)
inactive: Potency [3] | Potency [2]

COc1ccccc1-c1oc2ccccc2c(=O)c1O
inactive: Potency [3] | Potency [2]
active: Potency [1] 25.1 µM

Cc1cccc(-c2cc(=O)c3cc(Br)ccc3o2)c1
inactive: Potency [3] | Potency [2]
active: Potency [1] 12.6 µM

CC[C@@H]1CN2CCc3cc(OC)c(OC)cc3[C@@H]2C[C@@H]1C[C@H]1NCCc2cc(OC)c(OC)cc21
inactive: Potency [3] | Potency [2]

Reference: PubChem BioAssay (NCATS)
